Results taken from PubChem BioAssay.

assay: resazurin metabolic signal in HepG2 cells – cell-based, resazurin fluorescence, 24 h, PK04 Diversity Set, profiling panel (AID 1172); details: HepG2 viability, higher = more signal; note: test concentration not given here

| Structure (SMILES) | z-score |
| --- | --- |
| O=C1OCCC/C=C\[C@H]2OC34C=CCN(Cc5ccccc5)C(=O)[C@H]3N(CCCCCO)C(=O)[C@@H]4C12 (some centres undefined) | 0.804 |
| CO[C@H]1O[C@H](CO)[C@@H](OC(=O)Nc2ccc(C(F)(F)F)cc2)[C@H](OC(=O)Nc2ccccc2-c2ccccc2)[C@H]1OC(=O)Nc1ccccc1-c1ccccc1 | -5.27 |
| COCCOC(=O)N1C(=O)[C@@]2(c3cc(C#CCCO)ccc31)[C@H](C(=O)N1CCN(c3ncccn3)CC1)[C@H]1C(=O)O[C@H](c3ccccc3)[C@H](c3ccccc3)N1[C@@H]2c1ccc(O)cc1 | -0.335 |
| [N-]=[N+]=NCc1ccccc1[C@H]1OC(c2ccc(OCCCO)cc2)=N[C@@]1(Cc1ccccc1)C(=O)N1CCOCC1 | 1.35 |
| C=CCC(OC(C)=O)[C@@H]1[C@@H](N(Cc2ccc(-c3ccccc3)cc2)C(=O)c2ccc(C)cc2)c2cc(OCCCO)ccc2N1C(=O)c1ccc2ccccc2c1 (some centres undefined) | -0.643 |
| CCCCC(O)C1C=CC2C(=O)N(C)C(=O)C2N1Nc1ccccc1 (centres undefined) | -1.63 |
| COCCOC(=O)N1C(=O)[C@@]2(c3cc(C#CCC(C(=O)OC)C(=O)OC)ccc31)[C@H](C(=O)N1CCCCCCC1)[C@H]1C(=O)O[C@H](c3ccccc3)[C@H](c3ccccc3)N1[C@@H]2c1ccccc1OCCO | 0.194 |
| COC(=O)[C@@]1(Cc2ccccc2)[C@H]2c3cc(C(=O)N4CCCC4)n(Cc4ccc(C(F)(F)F)nc4)c3C[C@H]2CN1C(=O)c1ccccc1 | 0.0826 |
| CN1C(=O)[C@]2(CCS(=O)(=O)c3ccccc3)N=C(c3ccc(OCCCO)cc3)O[C@@H]2c2ccccc21 | -0.0688 |
